# Assay results from publication PMC4552634, “A New Set of Chemical Starting Points with Plasmodium falciparum Transmission-Blocking Potential for Antimalarial Drug Discovery” (PLoS ONE, 2015).
# Hit rate of the full screen: of about 13,000 compounds, about 3,200 (25%) showed an effect of 50% or more. Some of the results follow.
# Test system: P. falciparum stage V gametocytes
# Set-up: BacTiter-Glo ATP luminescence viability of purified stage V gametocytes in 384-well plates, per cent inhibition versus DMSO
# Details: 48 h, 5 µM; inhibitor
row,Compound,% Inhibition [%]
1,NC12CC3CC(CC(C3)C1)C2 [TCMDC-125869],6.577
2,CC(C)(C)c1ccc(NC(=O)N[C@@H]2CCN(c3ccnc4ccccc34)C2)cc1 [TCMDC-141573],101
3,Cc1[nH]c2ccccc2c1C1=CCN(CCN2CCOc3c(Br)cccc3C2=O)CC1 [TCMDC-140965],-7.337
4,CCc1ccc(CN2CCC(C(=O)Nc3ccc(-c4nc5ccccc5[nH]4)cc3)CC2)o1 [TCMDC-124686],-27.59
5,CCC(=O)NC(c1ccco1)c1cc(Cl)c2cccnc2c1O (stereo not drawn) [TCMDC-123650],-55.25
6,CC(=O)c1cccc(NC(=O)NC2CCN(c3ccnc(Nc4ccc(F)cc4)n3)C2)c1 (centres unmarked) [TCMDC-133594],-13.54
7,COc1cc2nc(NCCCO)nc(Nc3ccc(Oc4ccccc4)cc3)c2cc1OC [TCMDC-138255],110.2
8,COc1ccc(-c2cccc(NC(=O)c3cccc(Cl)c3)c2)cc1CNC(C)C [TCMDC-133340],-37.98
9,COc1cc2nc(N3CCN(C(=O)c4ccco4)CC3)nc(NCc3ccccc3)c2cc1OC [TCMDC-132028],52.38
10,N#Cc1ccc(NC(=O)c2ccc(Cc3ccc4c(c3)CCN(C3CCC3)CC4)cn2)cc1 [TCMDC-136453],22.22
11,CS(=O)(=O)c1ccc(CCNCc2ccc(-c3ccc(CN(C(=O)C4CC(=O)c5ccccc54)C4Cc5ccccc5C4)cc3)nc2)cc1 (centres unmarked) [TCMDC-141509],97.27
12,Cc1cc(N)c2cc(NC(=O)/C=C/c3ccc([N+](=O)[O-])cc3)ccc2n1 [TCMDC-139335],102.5
13,COc1ccc(Nc2nccc(N3CCC(NC(=O)Nc4ccc5c(c4)OCO5)C3)n2)cc1 (centres unmarked) [TCMDC-133617],-60.34
14,CCN(CC)CCOc1ccc(NC(=O)c2oc3ccccc3c2C=Cc2ccccc2)cc1 [TCMDC-132102],24.22
15,Nc1nc(N)c2c(ccc3nccc32)[nH]1 [TCMDC-124301],-21.41
16,O=C(/C=C/c1ccc(Cl)c(Cl)c1)NCCCCCN1CCCC(c2c[nH]c3ccccc23)C1 (centres unmarked) [TCMDC-139481],8.151
17,CN1CCC(C(=O)N(Cc2ccc(-c3ccc(CNCCc4ccccc4)cn3)cc2)Cc2cccc(F)c2)CC1 [TCMDC-141553],18.34
18,COC(=O)c1ccc(CC(C)NCC(O)c2ccc(F)c(Cl)c2)cc1 (centres unmarked) [TCMDC-131517],4.686
19,COc1cc(C)nc2ccc(NC(=O)Nc3cccc4ccccc34)cc12 [TCMDC-139397],-27.18
20,Cc1cc(N2CCCC2)nc(Nc2ccc(NC(=O)c3ccccc3C)cc2)n1 [TCMDC-124711],-8.542
21,COc1ccc(-c2cccc(NC(=O)c3cccc(Cl)c3)c2)cc1CN(C)CCN(C)C [TCMDC-132616],105.4
22,O=C(Nc1ccccc1)N(Cc1cccc(-c2cccc(CNCCc3ccccc3)c2)c1)C1CCN(Cc2ccccc2)CC1 [TCMDC-140587],90.55
23,CCc1nc(N)nc(N)c1-c1ccc(C(C)C)cc1 [TCMDC-137368],11.22

row,Compound,% Inhibition [%]
1,Cc1nc(N)nc(N)c1-c1ccc(Br)cc1 [TCMDC-137374],-63.84
2,Cc1cccc2nc(-c3ccc(-c4ccc(NC(=O)Nc5ccc(Cl)c(Cl)c5)cc4)s3)[nH]c12 [TCMDC-133273],-52.78
3,CC(C)Sc1nc(-c2ccccc2)nc2c1COC(C)(C)C2 [TCMDC-125132],-39.31
4,CN(C)CC1CCCN1Cc1ccccc1-c1cnn(C)c(=O)c1Oc1cccc(C#N)c1 (stereo not drawn) [TCMDC-135097],-59.69
5,CCOc1c(Cl)cc(Cl)cc1CNCCCNc1nc2ccccc2[nH]1 [TCMDC-140104],21.3
6,CCC1CN(CCCn2c3ccccc3c3ccccc32)C(CC)CN1 (centres unmarked) [TCMDC-138116],25.71
7,CC(C)NCc1cccc(-c2ccc(-c3nc4ccc(C(F)(F)F)cc4[nH]3)cc2)c1 [TCMDC-132742],-56.16
8,COc1cc2nc(Nc3ccc4c(ccn4Cc4ccccc4)c3)nc(Nc3ccc4c(ccn4Cc4ccccc4)c3)c2cc1OC [TCMDC-138237],94.63
9,CN1CCCN(Cc2ccc(-c3cccc(NC(=O)c4ccc(F)cc4)c3)cc2)CC1 [TCMDC-132634],12.81
10,COc1ccc2nccc([C@@H](O)CN3CCC(NCc4cc5ccccc5s4)CC3)c2c1 [TCMDC-140684],1.924
11,CN1CCN(c2ccnc3ccc(NC(=O)Nc4ccc5c(c4)CCC5=O)cc23)CC1 [TCMDC-139266],0.4556
12,CC(C)(C)c1cc(C(=O)Nc2ccc(C(=N)N)cc2)c(O)c(C(C)(C)C)c1 [TCMDC-136316],24.98
13,CC(=O)Oc1c(Cl)c(C)nc(C)c1-c1ccc(Oc2ccc(Cl)cc2)cc1 [TCMDC-137381],75.31
14,COc1cc(C2C(Oc3ccccc3)C(=O)N2Cc2ccc(F)cc2)cc(OC)c1OC (centres unmarked) [TCMDC-125396],72.32
15,Cc1cccc2[nH]c(-c3ccc(-c4ccc(NC(=O)Nc5ccc(Cl)c(Cl)c5)cc4)cc3)nc12 [TCMDC-133281],-29.93
16,CC(C)(C)c1ccccc1SC1=C(O)CC2(CCNCC2)OC1=O [TCMDC-140973],16.85
17,CCCCCCNC(=O)c1nn(CCN2CCC(N3CCCC3)CC2)cc1-c1ccc(Cl)c(Cl)c1 [TCMDC-141907],27.94
18,C=CCc1cccc(OC)c1OCCCON1C(N)=NC(N)=NC1(C)C [TCMDC-131337],-10.44
19,Cc1cccc2nc(-c3cccc(-c4ccc(C(=O)NCc5ccccc5S(C)(=O)=O)cc4)c3)[nH]c12 [TCMDC-132505],5.091
20,CN1CCN(CC(=O)Nc2ccc(-c3ccc(-c4nc5ccccc5[nH]4)cc3)cc2)CC1 [TCMDC-136979],-9.366
21,C=CCc1cc(Br)ccc1OCCCOc1c(C)nc(N)nc1N [TCMDC-131366],-2.875
22,COc1ccc(-c2c(C(F)(F)F)nn(C)c2NC(=O)Nc2ccc(F)cc2F)cc1 [TCMDC-123775],71.46
23,Oc1ccc(CCNc2nc(NCc3ccccc3-c3ccc(F)cc3)nc(N3CCNCC3)n2)cc1 [TCMDC-133783],11.92

row,Compound,% Inhibition [%]
1,O=C(Nc1nccs1)c1cc(-c2cccnc2)nc2ccc(Br)cc12 [TCMDC-125215],-12.6
2,CN1CCCC1CCOc1ccc2c(c1)N(C(=O)Nc1cc(Br)cc(C(F)(F)F)c1)CC2 (stereo not drawn) [TCMDC-140247],47.25
3,CC(C)N1CCN(C(CN2CCN(CCCOc3ccccc3-c3ccccc3)CC2)c2ccc(F)cc2)CC1 (centres unmarked) [TCMDC-135499],44.69
4,COc1ccc(CN2CCC(NCc3cccc(C(F)(F)F)c3)CC2)cc1 [TCMDC-141652],21.67
5,COc1cc(C)nc2ccc(NC(=O)c3cc(C(F)(F)F)cc(C(F)(F)F)c3)cc12 [TCMDC-139381],-62.94
6,CC(C(=O)N1CCCC1)N1CCN(S(=O)(=O)c2ccc(C(C)(C)C)cc2)CC1 (centres unmarked) [TCMDC-125011],54.13
7,O=C(NCc1cccc(F)c1)Nc1cccc(-c2cccc(-c3nc4ccccc4[nH]3)c2)c1 [TCMDC-133290],0.3342
8,Cc1nc2ccc3ccc(CNc4ccc5c(c4)CN([C@@H](CCC(=O)O)C(=O)O)C5=O)cc3c2c(=O)[nH]1 [TCMDC-131928],20.65
9,Cc1cc(N2CCOCC2)nc(Nc2ccc(NC(=O)Nc3ccc(F)cc3)cc2)n1 [TCMDC-124956],-1.746
10,N#Cc1cc([N+](=O)[O-])ccc1-n1nc(-c2cccc(Cl)c2)n(CC2CCCO2)c1=S (centres unmarked) [TCMDC-134718],89.7
11,CN(C)Cc1cccc(-c2ccc(NC(=O)c3ccc4c(=O)n(CC5CCCO5)cnc4c3)cc2)c1 (centres unmarked) [TCMDC-132365],80.9
12,O=C(/C=C/c1ccc(Cl)c(Cl)c1)NCCCCCN1CCC(NC(=O)Nc2cc(Cl)ccc2Cl)CC1 [TCMDC-135726],-46.31
13,CC(C)[C@H](NC(=O)NC1CCC(CCN2C3CCC2CC(OC(=O)C(CO)c2ccccc2)C3)CC1)C(O)(c1ccccc1)c1ccccc1 (some centres unmarked) [TCMDC-136457],-19.47
14,O=C(/C=C/c1ccc(Cl)c(Cl)c1)NCCCCCN1CCC(NC(=S)Nc2ccc(Cl)cc2)CC1 [TCMDC-135898],6.847
15,O=C(Nc1ccc(-c2nc3cc4ccccc4cc3[nH]2)cc1)c1cccc(Br)c1 [TCMDC-123806],-9.366
16,O=c1cc(NCCCNCc2ccc3c(c2)OC(F)(F)O3)[nH]c2ccccc12 [TCMDC-139426],-44.23
17,Brc1cccc(Nc2nccc(Nc3ccc(Oc4ccccc4)cc3)n2)c1 [TCMDC-138559],9.5
18,Cc1ccc2ccncc2c1N [TCMDC-138025],-56.11
19,Cc1cccc2[nH]c(-c3ccc(-c4ccc(CNCc5ccc(CN)cc5)cc4)cc3)nc12 [TCMDC-132813],65.29
20,CCN(CC)CCNC(=O)c1ccc(NC(=O)c2cc3c(C)nn(-c4ccc(Cl)cc4)c3s2)cc1 [TCMDC-124020],26.74
21,O=C(Nc1ccc(N2CCN(c3ncccc3C(F)(F)F)CC2)nc1)c1cccs1 [TCMDC-125784],10.79
22,CN1CCN(c2ccc(Nc3ncc([N+](=O)[O-])c(Nc4ccccc4O)n3)cc2)CC1 [TCMDC-141372],99.51
